Source: PubChem
Nrf2 ARE act = activators of Nrf2 (ARE) signaling; AID 624171; actives 0.31% (n = 410,000); Potency, µM (top dose mostly 46.1 µM), hits mostly activators; AREc32 ARE-luciferase reporter (MCF7-derived line), luminescence, 24 h; further: nearly all actives have a fitted effect of over 65% in size
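AREc32_Fluc, 1000 cells/well, OPTI-MEM + 5% FBS, o/n 37 deg C 5% CO2; 23 nL cpd by pin tool, 24 hr; Steady-Glo 30 min RT, luminescence.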
12-LOX inh = blocks human arachidonate 12S-lipoxygenase; purified 12hLO, xylenol orange hydroperoxide absorbance; AID 1671190; P18054; Potency, µM (titrated, usually from 108 µM), actives largely listed as inhibitors; actives 1.1% (n = 580,000)
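Hydroperoxide product was detected by ferrous iron/xylenol orange as the 573 to 405 nm absorbance ratio. Arachidonic acid at 40 uM (final) was turned over for 30 min at room temperature by 150 nM human 12hLO, pH 7.0 Hepes buffer, after 15 min compound preincubation.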
ERG Ets-DNA blk = inhibitors of human ERG Ets domain-DNA interaction; fluorescence polarization, His-ERG Ets domain / labelled DNA; Potency, µM (series often up to 76.9 µM), usual class: inhibitors; actives 0.028% (n = 370,000); P11308; AID 624246; active means well fitted inhibition curve with a large enough effect in the polarisation, with a control signal flat; inconclusive means small, poorly fitted or top-dose-only effect, or effect the other way, or a change in a side signal; inactive means no such curve, though single readings can be large or run the other way; the % refers to the polarisation;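 further: polarization taken with two DNA probes labelled with fluorescein and Texas red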
Target sequence (P11308 whole entry, looked up, the tested form may be a part): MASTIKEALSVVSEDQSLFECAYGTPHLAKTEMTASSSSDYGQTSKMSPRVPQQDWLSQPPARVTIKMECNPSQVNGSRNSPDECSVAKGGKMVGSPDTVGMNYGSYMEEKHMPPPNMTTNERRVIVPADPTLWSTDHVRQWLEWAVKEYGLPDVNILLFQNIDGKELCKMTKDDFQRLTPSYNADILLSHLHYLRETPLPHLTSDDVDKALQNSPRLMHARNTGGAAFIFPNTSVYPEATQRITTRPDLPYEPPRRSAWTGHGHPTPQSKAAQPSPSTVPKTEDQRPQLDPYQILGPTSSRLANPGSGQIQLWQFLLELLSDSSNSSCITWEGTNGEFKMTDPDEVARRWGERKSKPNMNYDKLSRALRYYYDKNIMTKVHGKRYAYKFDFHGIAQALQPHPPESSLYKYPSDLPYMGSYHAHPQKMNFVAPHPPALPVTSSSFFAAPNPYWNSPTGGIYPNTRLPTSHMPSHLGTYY
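His-tagged ERG Ets domain (1 uM in the protein solution; 300mM KCl, 50mM Tris-HCl, 1mM EDTA, 1mM DTT, pH 7.5) received compound, then a probe mix of 5 nM fluorescein-DNA and 100nM Texas-615-DNA. Fluorescence polarization was read for both dyes.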
A549 tox-1 = kills or reduces viability of A549 cells in Nrf2 counter-screen | A549 ARE-Fluc cells, CellTiter-Fluor viability, 18-24 h | Potency, µM (highest dose often 46 µM), most hits filed as inhibitors | actives 0.16% (n = 390,000) | AID 504648
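A549 ARE-Fluc cells in 5% FBS OPTI-MEM, 5000 cells/well, rested 2 h then exposed to compounds in concentration-response for 18-24 h at 37 °C. Viability by CellTiter-Fluor fluorescence (Ex 405/Em 525) after 30 min; luciferase luminescence (BugLite, 15 min, RT) read afterwards.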
LDHA inh = inhibitors of human lactate dehydrogenase A; P00338; purified LDHA, NADH/diaphorase-resazurin fluorescence; active compounds read low; activity change, % (values are at about 110 or 230 µM); actives 0.15% (n = 480,000); AID 1347041; in the data active means activity change below about -30%; inconclusive means mostly about -25% to -30%
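Human LDH5 at 2 nM final in Tris HCl pH 7.4 with 0.06 mM NADH and 0.2 mM pyruvate, reacted 5 minutes at room temperature. Remaining NADH coupled via diaphorase/resazurin; resorufin fluorescence read at 0 and 20 minutes, normalized to enzyme-free and DMSO wells.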
Nrf2 block = Nrf2 pathway inhibition | A549 ARE-Fluc reporter, luciferase luminescence, 18-24 h | Potency, µM (doses to about 46 µM), actives largely listed as inhibitors | actives 2.1% (n = 360,000); further: nearly all actives have a fitted effect of over 60% in size
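Concentration-response testing used A549 ARE_Fluc cells at 5000 cells/well. Following an 18-24 h compound incubation, viability was read by fluorescence (Ex 405/Em 525) and luciferase output by luminescence.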
FLuc counter 3 = counter-screen for Nrf2 inhibitors: firefly luciferase enzyme inhibition; shares compounds with Nrf2 block; purified firefly luciferase, luminescence inhibition; Potency, µM (highest dose often 57.5 µM), hits mostly inhibitors; actives 4% (n = 1,400); further: nearly all actives have a fitted effect of over 65% in size
A549 tox-2 = toxic to A549 ARE-Fluc cells in Nrf2 counterscreen | shares compounds with Nrf2 block | A549 ARE-Fluc cells, cytotoxicity counterscreen | Potency, µM (doses to about 46.1 µM), usual class: inhibitors | actives 2% (n = 1,400);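 further: cells exposed to compounds for 18 to 24 hours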
ARE-Fluc inh = reduces Nrf2 ARE reporter signal in A549 cells | shares compounds with Nrf2 block | A549 ARE-firefly luciferase reporter, luminescence | Potency, µM (doses to about 46.1 µM), hits mostly inhibitors | actives 74% (n = 1,400); further: nearly all actives have a fitted effect of over 65% in size
A number is an active result; i = inactive; ? = inconclusive; nt = not tested or not shown; [ ] = remark or other dose. Sampled rows, rich in hits. Any-hit rate of the full collection: about 2.7%. Unless noted, the call rests on the fitted dose curve; in most records, active means well fitted curve in the direction sought with a large enough effect; inconclusive means small, poorly fitted or top-dose-only effect, or another doubt; inactive means no such curve, though single readings can be large; an effect the other way counts as inactive or inconclusive.

SMILES	Nrf2 ARE act	12-LOX inh	ERG Ets-DNA blk	A549 tox-1	LDHA inh	Nrf2 block	FLuc counter 3	A549 tox-2	ARE-Fluc inh
COc1ccc(COC(=O)c2[nH]c3c(c2C)C(=O)CC(c2ccc(OC)c(OC)c2)C3)cc1 (configuration not stated)	i	i	i	i	i	6.51µM	i	i	6.51µM
CNCc1cccc(C(F)(F)F)c1	nt	i[12.5 µM]	nt	nt	nt	nt	nt	nt	nt
O=C1c2ccccc2C(Nc2cccnc2)N1Cc1ccccc1 (configuration not stated)	i	i	i	i	i	i	nt	nt	nt
CCNC(=S)N1CCN(c2cccc(C(F)(F)F)c2)CC1	i	i	i	i	i	i	nt	nt	nt
O=C(NCc1ccco1)c1nc2c(nnn2Cc2ccccc2Cl)c(=O)[nH]1	i	i	nt	?	i	4.6µM	i	?	6.5µM
Cc1cccc(NC(=O)CN2CCN(C(=O)NCc3ccccc3)CC2)c1C	nt	i	nt	nt	i	nt	nt	nt	nt
COc1ccc(C2=Nn3c([n+](C)c4ccccc43)SC2)cc1	i	i	i	i	i	2.1µM	i	?	nt
NS(=O)(=O)c1ccc(N2N=C(c3ccccc3)CC2c2cccc(F)c2)cc1 (configuration not stated)	i	i	i	i	i	i	nt	nt	nt
COc1ccc(-c2nc(CSCC(=O)N3CCN(c4ccccc4F)CC3)c(C)o2)cc1	i	i	i	?	i	5.8µM	i	i	9.2µM
O=C(/C=C/c1cccs1)NC(=S)Nc1ccc(S(=O)(=O)Nc2ccccc2C(F)(F)F)cc1	i	i	i	i	i	8.2µM	i	i	i
COc1cccc(CN(C)C(=O)CNC(=O)c2ccc(-c3ccccc3)cc2)c1OC	i	i	i	i	i	4.6µM	i	i	nt
Cc1ccc(C(=O)N[C@H]2C[C@@H](c3nc(Cc4ccccc4)no3)N(C)C2)cc1	nt	i	nt	nt	nt	nt	nt	nt	nt
C[C@H]1CN([C@@H](C)CO)C(=O)c2cccc(NS(=O)(=O)c3ccc(F)cc3)c2O[C@H]1CN(C)Cc1ccc(Cl)c(Cl)c1	i	?	i	i	i	5.17µM	i	?	18.4µM
CCN(C(=O)COC(=O)/C=C/c1cccc(Cl)c1)c1c(N)n(Cc2ccccc2)c(=O)[nH]c1=O	i	i	i	i	i	i	nt	nt	nt
COc1ccc(NC(=O)C(C)N2c3cccc4cccc(c34)S2(=O)=O)cc1OC (configuration not stated)	i	i	nt	i	i	8.2µM	i	i	23.1µM
Cn1c(-c2ccccc2)c(/C=N/Nc2ccc(S(=O)(=O)Nc3ccccc3)cc2[N+](=O)[O-])c2ccccc21	nt	i	nt	nt	i	nt	nt	nt	nt
N#Cc1ccccc1COc1ccc(C=O)cc1	nt	?	nt	nt	i	nt	nt	nt	nt
COc1ccc(NC(=O)CSc2ccccn2)cc1OC	i	i	i	i	i	i	nt	nt	nt
CCC(=O)OC1(C)C(=O)C=C2C=C(CCCC(=O)OC)OC=C2C1=O (configuration not stated)	i	?	i	i	i	i	nt	nt	nt
COc1cc(C)c(Br)cc1S(=O)(=O)NCc1ccncc1	i	i	i	i	i	3.26µM	i	i	i
COc1cc(CNCc2ccc(OC)cc2OC)cc(OC)c1	i	?	?	i	i	7.3µM	i	i	?
C=C1C[C@H]2[C@@H]3C=C(C)C4=CC(=O)CC[C@]4(C)[C@H]3CC[C@]2(C)[C@@]1(OC(C)=O)C(C)=O	i	i	i	i	i	?	i	i	0.16µM
CCN(CC)S(=O)(=O)c1ccc2oc(C(=O)NCc3ccc(F)cc3)c(C)c2c1	i	i	i	i	i	6.5µM	i	i	23µM
Cn1cc(C(=O)c2ccc(Cl)cc2Cl)cc1C(=O)N/N=C(\N)COc1ccccc1	i	i	i	i	i	?	nt	nt	nt
CC(C)c1ccc(/C=N/NC(=O)Cc2cccc3ccccc23)cc1	nt	?	nt	nt	i	nt	nt	nt	nt
SMILES	Nrf2 ARE act	12-LOX inh	ERG Ets-DNA blk	A549 tox-1	LDHA inh	Nrf2 block	FLuc counter 3	A549 tox-2	ARE-Fluc inh
O=C(Nc1ccc(Oc2cccnc2)nc1)c1ccc(C(F)(F)F)cc1	i	i	i	i	i	5.8µM	?	i	4.61µM
CC(/C=C/c1ccco1)=N/NC(=O)CNc1ccccc1C	i	i	i	i	i	i	nt	nt	nt
Cc1ccc(Cn2c(C)c3cnn(CC(=O)N4CCN(c5cc(C)ccc5C)CC4)c(=O)c3c2C)cc1	i	?	i	i	i	8.2µM	i	i	6.5µM
CCN(C(=O)COC(=O)c1cccnc1SC)C1CCS(=O)(=O)C1 (configuration not stated)	i	i	i	i	i	i	nt	nt	nt
CCOC(=O)NC(=O)/C(C#N)=N\Nc1ccc(Cl)cc1	i	?	i	i	i	nt	nt	nt	nt
COc1cc(C2CC(=O)c3c([nH]c(C(=O)OCC4CCCCC4)c3C)C2)cc(OC)c1OC (configuration not stated)	i	i	i	i	i	2.31µM	i	i	4.61µM
Cc1cc(C)nc(NC(=O)c2cccs2)n1	i	i	i	i	i	i	nt	nt	nt
COc1cc(OC)c(/C=C/c2ccccn2)c(OC)c1	nt	nt	nt	nt	nt	nt	i	i	6.5µM
COc1ccc(N(C(C)C(=O)N2CCC(Cc3ccccc3)CC2)S(C)(=O)=O)cc1 (configuration not stated)	i	i	i	i	i	6.5µM	i	i	18µM
CCC(C)N1CCC2(CC1)N=c1c(c3c4c5c(C)c(O)c3c(O)c1=NC(=O)C(C)=CC=C[C@H](C)[C@H](O)[C@@H](C)[C@@H](O)[C@@H](C)[C@H](OC(C)=O)[C@H](C)[C@@H](OC)C=CO[C@@](C)(O5)C4=O)N2 (some centres not stated)	i	i	i	?	i	8.2µM	i	?	?
Cc1ccc(-c2nc(C#N)c(N3CCN(c4ccccc4)CC3)o2)cc1	nt	i	nt	nt	i	nt	nt	nt	nt
O=C(C1CCCC1)N1CCC(c2nc(-c3ccc4nc[nH]c4c3)no2)CC1	nt	i	nt	nt	nt	nt	nt	nt	nt
CCn1c(SCC(=O)c2ccc[nH]2)nnc1-c1ccc(OC)cc1	nt	i	nt	nt	i	nt	nt	nt	nt
Cc1nc(-c2c(C(F)(F)F)noc2-c2ccc(O)cc2O)cs1	i	i	i	i	i	i	nt	nt	nt
CC(=O)c1ccc(N2CCN(C(=O)c3csc(-c4ccc(C)cc4)n3)CC2)cc1	nt	i	nt	nt	i	nt	nt	nt	nt
Cc1nc2nncn2c(NCc2ccc(Cl)cc2)c1C	i	i	i	i	i	3.3µM	i	i	6.5µM
NC(=O)c1c(-c2ccc(Cl)cc2Cl)csc1NC(=O)Cc1ccccc1	i	i	i	i	i	2.6µM	i	i	5.2µM
CSC1SCC2C(=O)N(C)C(C(C)C)C(=O)OCC(NC(=O)c3cnc4ccccc4n3)C(=O)NC(C)C(=O)N(C)C1C(=O)N(C)C(C(C)C)C(=O)OCC(NC(=O)c1cnc3ccccc3n1)C(=O)NC(C)C(=O)N2C (configuration not stated)	i	i	nt	?	i	0.0065µM	?	10.3µM	6.51µM
Cc1ccccc1NC(=O)c1cccc2nc3ccccc3nc12	i	i	i	i	i	5.2µM	i	?	10µM
CC(C)NC(=O)NC(=O)C(C)Sc1cccc2cccnc12 (configuration not stated)	nt	?	nt	nt	i	nt	nt	nt	nt
